Laboratory results from publication PMC8384837, “Expanding the binding specificity for RNA recognition by a PUF domain”.

Experiments:
Assay in all cases: yeast three-hybrid, YBZ-1, SC-Leu-His + 0.5 mM 3-AT, 4 days
Conditions in all cases: tags: N-Gal4 AD-HA kept; label: inside an RPR1-promoter hybrid RNA with tandem MS2 sites; ssRNA
[1] = target: PUM1 PUF domain R4-SRS (Homo sapiens, UniProt Q14671 828-1176, N971S;H972R;Q975S)
How it was run: (§1)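 Matching RNA elements and Pumilio-1 PUF domain libraries, randomized at the three base-contacting residues of every repeat, were co-expressed from a centromeric plasmid in strain YBZ-1 (LexA–MS2 coat fusion, HIS3 reporter). The repeat regions were PCR-amplified and Illumina-sequenced from cells grown four days on SC-Leu (input) or SC-Leu-His + 0.5 mM 3-AT (selection). The interaction score is the log change in variant frequency from input to selection. It is computed in log2, with a pseudocount of 1 for absent variants.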

[2] = target: PUM1 PUF domain R1-KYV (Homo sapiens, UniProt Q14671 828-1176, S863K;R864Y;Q867V)
How it was run: as §1

[3] = target: PUM1 PUF domain R3-TRV (Homo sapiens, UniProt Q14671 828-1176, C935T;Q939V)
How it was run: as §1

[4] = target: PUM1 PUF domain R3-QRI (Homo sapiens, UniProt Q14671 828-1176, C935Q;Q939I)
How it was run: as §1

[5] = target: PUM1 PUF domain R3-LRL (Homo sapiens, UniProt Q14671 828-1176, C935L;Q939L)
How it was run: as §1

[6] = target: PUM1 PUF domain R5-RSS (Homo sapiens, UniProt Q14671 828-1176, C1007R;R1008S;Q1011S)
How it was run: as §1

[7] = target: PUM1 PUF domain R5-KNL (Homo sapiens, UniProt Q14671 828-1176, C1007K;R1008N;Q1011L)
How it was run: as §1

[8] = target: PUM1 PUF domain R5-RCD (Homo sapiens, UniProt Q14671 828-1176, C1007R;R1008C;Q1011D)
How it was run: as §1

[9] = target: PUM1 PUF domain R5-KRA (Homo sapiens, UniProt Q14671 828-1176, C1007K;Q1011A)
How it was run: as §1

GGCUAGAACUAGUGGAUCCCCCGGCGCCCGGCGGCUCGAGCCCGGGUAAGUGUACAUAGUCUGCAUGCCGCCGGGCGCCAUGCCUGCAGGUCGACUCUAGAAAACAUG
binding signal [1]: 1.59 log2 enrichment (interaction score)

GGCUAGAACUAGUGGAUCCCCCGGCGCCCGGCGGCUCGAGCCCGGGUAAGUGUAAAUUGUCUGCAUGCCGCCGGGCGCCAUGCCUGCAGGUCGACUCUAGAAAACAUG
binding signal [2]: 2.06 log2 enrichment (interaction score)

GGCUAGAACUAGUGGAUCCCCCGGCGCCCGGCGGCUCGAGCCCGGGUAAGUGUAAGUAGUCUGCAUGCCGCCGGGCGCCAUGCCUGCAGGUCGACUCUAGAAAACAUG
binding signal [3]: 1.18 log2 enrichment (interaction score)
binding signal [4]: 3.99 log2 enrichment (interaction score)
binding signal [5]: 2.89 log2 enrichment (interaction score)

GGCUAGAACUAGUGGAUCCCCCGGCGCCCGGCGGCUCGAGCCCGGGUAAGUGUCAAUAGUCUGCAUGCCGCCGGGCGCCAUGCCUGCAGGUCGACUCUAGAAAACAUG
binding signal [6]: 2.89 log2 enrichment (interaction score)
binding signal [7]: 4.73 log2 enrichment (interaction score)
binding signal [8]: 3.7 log2 enrichment (interaction score)
binding signal [9]: 2.92 log2 enrichment (interaction score)
